The target of one assay is T1, ETV3 (Homo sapiens, UniProt P41162-2 1-143).
T1 sequence: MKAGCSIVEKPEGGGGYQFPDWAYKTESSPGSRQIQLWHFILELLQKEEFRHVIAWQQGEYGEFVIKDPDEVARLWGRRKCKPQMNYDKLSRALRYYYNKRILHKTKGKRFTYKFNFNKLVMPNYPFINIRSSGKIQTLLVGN
The experiment in a line: DAPPL (digital affinity profiling via proximity ligation, sequencing); 10 mM Tris-HCl pH 7.5, 50 mM NaCl, 1 mM DTT, 4% glycerol, room temperature, 30 min; GST-TFs on glutathione beads, 16-mer random dsDNA library, 0.1% formaldehyde crosslink after washing; high values mean tight binding. Particulars: protein: recombinant; tags: N-terminal GST; dsDNA, one strand shown. Put shortly:
(§1)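 Binding signal is each hexamer's read frequency for a factor divided by its frequency in the tag-only sample. The factors were GST-fused human transcription factors from yeast, captured on glutathione beads, DNA-barcoded and pooled with that sample. Pools were incubated with 200 nmole of a random double-stranded 16-mer DNA library in Tris/NaCl/DTT/glycerol buffer at room temperature for 30 min, then washed, crosslinked with 0.1% formaldehyde, proximity-ligated with BsaI/T4 ligase (1 h, 37 °C), PCR-amplified and sequenced on an Illumina NextSeq500.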
Sequence of ETV6 (P41212 whole entry): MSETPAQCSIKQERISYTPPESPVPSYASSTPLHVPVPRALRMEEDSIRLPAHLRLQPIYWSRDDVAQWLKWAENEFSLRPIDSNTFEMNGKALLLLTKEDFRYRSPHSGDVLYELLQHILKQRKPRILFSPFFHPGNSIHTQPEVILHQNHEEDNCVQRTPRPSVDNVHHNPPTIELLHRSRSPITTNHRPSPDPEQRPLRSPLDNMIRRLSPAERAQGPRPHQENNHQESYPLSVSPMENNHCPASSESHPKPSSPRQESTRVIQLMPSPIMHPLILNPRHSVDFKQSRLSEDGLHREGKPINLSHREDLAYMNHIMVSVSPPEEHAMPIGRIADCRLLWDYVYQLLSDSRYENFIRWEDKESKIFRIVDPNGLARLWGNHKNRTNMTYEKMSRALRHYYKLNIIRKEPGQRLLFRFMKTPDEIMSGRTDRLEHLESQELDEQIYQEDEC
Take GCTCTA: the binding signal is 1.1 fold enrichment (6-mer frequency, TF over GST control).
Still for that read-out and setting: the figure for TCCGGT is 4.02 fold enrichment (6-mer frequency, TF over GST control).
Still for that read-out and setting: the figure for ATTTTG is 1.1 fold enrichment (6-mer frequency, TF over GST control).
Still for that read-out and setting: the figure for CCCCTC is 1.28 fold enrichment (6-mer frequency, TF over GST control).
In the case of ATGTTA, the binding signal was 1.23 fold enrichment (6-mer frequency, TF over GST control).
The same measure, in the same setting: the figure for TTGGTG is 1.32 fold enrichment (6-mer frequency, TF over GST control).
On the same count and under the same terms, next, TCCTCC: 1.55 fold enrichment (6-mer frequency, TF over GST control); TTTCGA: 1.41 fold enrichment (6-mer frequency, TF over GST control).
On the same count and under the same terms, the figure for CAAAAA is 1.12 fold enrichment (6-mer frequency, TF over GST control); for TGCTTC it is 2.21 fold enrichment (6-mer frequency, TF over GST control); for TCACTC it is 1.22 fold enrichment (6-mer frequency, TF over GST control).
With ATACAA, the binding signal is 1.08 fold enrichment (6-mer frequency, TF over GST control).
As for TTTTGG, the binding signal was 1.36 fold enrichment (6-mer frequency, TF over GST control).
Consider TAACTG, for which the binding signal was 1.25 fold enrichment (6-mer frequency, TF over GST control).
The same measure, in the same setting: the figure for CAATCT is 1.19 fold enrichment (6-mer frequency, TF over GST control); for ATTATT it is 1.18 fold enrichment (6-mer frequency, TF over GST control); for AGTGCT it is 1.56 fold enrichment (6-mer frequency, TF over GST control).
On the same count and under the same terms, the figure for TGGATG is 1.57 fold enrichment (6-mer frequency, TF over GST control); for TAATCT it is 1.28 fold enrichment (6-mer frequency, TF over GST control).
The same measure, in the same setting: the figure for TGCTCC is 1.37 fold enrichment (6-mer frequency, TF over GST control).
As to CTGGTT, the binding signal is 1.45 fold enrichment (6-mer frequency, TF over GST control).
As to AATTAC, the binding signal was 1.26 fold enrichment (6-mer frequency, TF over GST control).
The same measure, in the same setting: next, TTAAGG: 1.16 fold enrichment (6-mer frequency, TF over GST control); ACTACG: 1.35 fold enrichment (6-mer frequency, TF over GST control).
On the same count and under the same terms, next, CTATGC: 1.55 fold enrichment (6-mer frequency, TF over GST control); TCATCC: 1.55 fold enrichment (6-mer frequency, TF over GST control); GTATCT: 1.13 fold enrichment (6-mer frequency, TF over GST control).
With TCATTT, the binding signal was 1.3 fold enrichment (6-mer frequency, TF over GST control).
The same measure, in the same setting: next, CTCTCT: 1.68 fold enrichment (6-mer frequency, TF over GST control); AAGTTA: 1.19 fold enrichment (6-mer frequency, TF over GST control); ATCACC: 1.12 fold enrichment (6-mer frequency, TF over GST control).
Same read-out and setting: next, ATCCTT: 1.84 fold enrichment (6-mer frequency, TF over GST control); GGTATT: 1.12 fold enrichment (6-mer frequency, TF over GST control); CATATA: 1.09 fold enrichment (6-mer frequency, TF over GST control).
Same read-out and setting: next, TACCTC: 1.25 fold enrichment (6-mer frequency, TF over GST control); ACGAAT: 1.11 fold enrichment (6-mer frequency, TF over GST control); AATTGC: 1.35 fold enrichment (6-mer frequency, TF over GST control).
As to TTAAAG, the binding signal was 1.21 fold enrichment (6-mer frequency, TF over GST control).
Same read-out and setting: the figure for CTATTC is 1.33 fold enrichment (6-mer frequency, TF over GST control); for TTTTGT it is 1.34 fold enrichment (6-mer frequency, TF over GST control).

Another assay deals with ETV6 (Homo sapiens, UniProt P41212 1-452). The description is as above. The conditions noted are these: protein: recombinant; tags: N-terminal GST; dsDNA, one strand shown. Put shortly:
as §1
GCTCTA: the binding signal was 1.09 fold enrichment (6-mer frequency, TF over GST control).
On the same count and under the same terms, the figure for TCCGGT is 4.04 fold enrichment (6-mer frequency, TF over GST control); for ATTTTG it is 1.24 fold enrichment (6-mer frequency, TF over GST control).
As for CCCCTC, the binding signal is 1.28 fold enrichment (6-mer frequency, TF over GST control).
The same measure, in the same setting: the figure for ATGTTA is 1.28 fold enrichment (6-mer frequency, TF over GST control); for TTGGTG it is 1.18 fold enrichment (6-mer frequency, TF over GST control).
Still for that read-out and setting: next, TCCTCC: 1.51 fold enrichment (6-mer frequency, TF over GST control).
On the same count and under the same terms, the figure for TTTCGA is 1.33 fold enrichment (6-mer frequency, TF over GST control); for CAAAAA it is 1.12 fold enrichment (6-mer frequency, TF over GST control); for TGCTTC it is 2.45 fold enrichment (6-mer frequency, TF over GST control).
With TCACTC, the binding signal was 1.19 fold enrichment (6-mer frequency, TF over GST control).
Same read-out and setting: next, ATACAA: 1.12 fold enrichment (6-mer frequency, TF over GST control); TTTTGG: 1.42 fold enrichment (6-mer frequency, TF over GST control).
TAACTG: the binding signal was 1.26 fold enrichment (6-mer frequency, TF over GST control).
On the same count and under the same terms, next, CAATCT: 1.19 fold enrichment (6-mer frequency, TF over GST control); ATTATT: 1.13 fold enrichment (6-mer frequency, TF over GST control).
The same measure, in the same setting: the figure for AGTGCT is 1.52 fold enrichment (6-mer frequency, TF over GST control).
Still for that read-out and setting: next, TGGATG: 1.44 fold enrichment (6-mer frequency, TF over GST control).
Regarding TAATCT, the binding signal is 1.37 fold enrichment (6-mer frequency, TF over GST control).
Regarding TGCTCC, the binding signal is 1.34 fold enrichment (6-mer frequency, TF over GST control).
On the same count and under the same terms, the figure for CTGGTT is 1.32 fold enrichment (6-mer frequency, TF over GST control).
The same measure, in the same setting: the figure for AATTAC is 1.38 fold enrichment (6-mer frequency, TF over GST control); for TTAAGG it is 1.06 fold enrichment (6-mer frequency, TF over GST control); for ACTACG it is 1.32 fold enrichment (6-mer frequency, TF over GST control).
In the case of CTATGC, the binding signal is 1.33 fold enrichment (6-mer frequency, TF over GST control).
Same read-out and setting: the figure for TCATCC is 1.38 fold enrichment (6-mer frequency, TF over GST control); for GTATCT it is 1.19 fold enrichment (6-mer frequency, TF over GST control); for TCATTT it is 1.35 fold enrichment (6-mer frequency, TF over GST control).
The same measure, in the same setting: next, CTCTCT: 1.59 fold enrichment (6-mer frequency, TF over GST control); AAGTTA: 1.3 fold enrichment (6-mer frequency, TF over GST control); ATCACC: 1.06 fold enrichment (6-mer frequency, TF over GST control).
Consider ATCCTT, for which the binding signal is 1.68 fold enrichment (6-mer frequency, TF over GST control).
The same measure, in the same setting: the figure for GGTATT is 1.24 fold enrichment (6-mer frequency, TF over GST control); for CATATA it is 1.12 fold enrichment (6-mer frequency, TF over GST control).
As for TACCTC, the binding signal is 1.11 fold enrichment (6-mer frequency, TF over GST control).
On the same count and under the same terms, the figure for ACGAAT is 1.11 fold enrichment (6-mer frequency, TF over GST control); for AATTGC it is 1.43 fold enrichment (6-mer frequency, TF over GST control); for TTAAAG it is 1.19 fold enrichment (6-mer frequency, TF over GST control).
Still for that read-out and setting: next, CTATTC: 1.4 fold enrichment (6-mer frequency, TF over GST control); TTTTGT: 1.24 fold enrichment (6-mer frequency, TF over GST control).

The values are drawn from PMC7862700, “An all-to-all approach to the identification of sequence-specific readers for epigenetic DNA modifications on cytosine”.
